Assay outcomes as filed in PubChem BioAssay.
Compounds with a hit are over-represented: about 2.3% of the library has one in this group of screens.
Cardio protect: myocardial damage modulation in H9c2 cells; H9c2 cardiomyocytes, H2O2 injury protection, ATPLite, 2 h; protection from H2O2 cell death, % at 20 µM; 360,000 compounds, 0.63% hits; AID 588492;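 active = compounds giving at least 50% protection of heart cells from peroxide-induced death in the single-dose screen, raw or plate-pattern-corrected value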;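 note: 0% = DMSO wells with peroxide and 100% = DMSO wells without peroxide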
Calpain2 inh: inhibitors of pig calpain II; purified calpain II, fluorogenic peptide substrate, 30 min; inhibition, % at 16 µM; 220,000 compounds, 0.37% hits;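 active = inhibition above about 50%, limit read from the data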
beta cell repl: inducers of beta-cell replication in MIN6 cells; MIN6 cells proliferation, ATPlite luminescence, 48 h; cells starved in 0.2% serum; 100% = growth in 10% serum; proliferation, % at 10 µM; 330,000 compounds, 0.29% hits; AID 2380;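 active = compounds whose signal lies at least 3.5 SD above the mean of all wells on their plate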;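 note: 0% = DMSO-treated cells in low-serum medium and 100% = 10% serum control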
aDG glyco up: alpha-DG glycosylation activation | activation, % at 10 µM | AID 624168 | 360,000 compounds, 0.22% hits | Pro5-aDG cells, alpha-DG glycosylation AlphaScreen (IIH6); 0% Pro5, 100% B10-LARGE cell signal;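 active = activation of at least 8% versus controls, or a plate z-score of at least 8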;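 note: Pro5 are CHO cells carrying HIG-tagged alpha-DG that lacks glycosylation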
FAS TE block: FAS thioesterase (human) inhibition | recombinant FAS-TE, OMFH fluorogenic substrate, fluorescence endpoint | inhibition, % at 15 µM | AID 602261 | 360,000 compounds, 0.67% hits;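 active = compounds whose normalised, plate-corrected inhibition of enzyme fluorescence in the single-dose primary screen is 50% or more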;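 note: 0% = DMSO with enzyme and 100% = substrate without enzyme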
TAG inh: triacylglycerol accumulation inhibition | inhibition, % at 12.5 µM | H9c2 cells, Nile Red lipid (TAG) fluorescence; cells loaded with 200 µM oleic acid | 230,000 compounds, 0.66% hits;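 active = pattern-corrected inhibition of lipid staining of at least 50% with the nuclear-stain viability signal not falling by more than 50%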;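 note: 0% = DMSO wells and 100% = triacsin C control wells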
* hit, by the source's call; nt = no result shown.

SMILES	Cardio protect	Calpain2 inh	beta cell repl	aDG glyco up	FAS TE block	TAG inh
Cc1ccc(C)c2[nH]c(=O)c(CN(Cc3ccc4c(c3)OCO4)Cc3nnnn3Cc3ccco3)cc12	60.2*	-40.0	-1.3	-0.2	12.5	-10.1
O=C(COC(=O)c1ccc([N+](=O)[O-])o1)NCc1ccc2c(c1)OCO2	36.9	nt	-2.8	0.0	-8.2	-10.3
COC(=O)c1ccccc1NC(=O)c1ccc2nccnc2c1	64.2*	-151.9	-3.3	0.1	1.1	11.3
CCNc1ccc(S(=O)(=O)N(C)C)cc1NCC(=O)Nc1ccccc1F	-0.1	-1.1	0.0	-0.3	-1.6	nt
O=C(C[C@H]1C/C=C\C[C@@H](Cc2ccc(F)cc2)C(=O)O[C@H](c2ccccc2)CNC1=O)NCCO	2.0	nt	-2.4	0.1	-8.4	-6.9
CC(NC(=O)c1ccc(Cn2cc([N+](=O)[O-])cn2)cc1)c1ccccc1 (centres undefined)	10.5	5.9	-0.9	0.0	-1.8	nt
CCC(=O)Nc1ccc(Cl)c(NC(=S)NC(=O)c2cc3ccccc3o2)c1	1.8	51.4*	-3.7	0.0	-10.7	nt
CCC1(c2ccc(F)cc2)NC(=O)N(CC(=O)N2CCN(S(=O)(=O)c3ccc(C)cc3)CC2)C1=O (centres undefined)	-4.2	nt	-0.8	-0.1	3.7	15.8
Cc1[nH]n2c(=O)c3c(nc2c1-c1ccc(Cl)cc1)CCC3	54.5*	-107.3	-4.9	0.0	1.9	nt
CC(C)c1ccc(S(=O)(=O)N2CCN(C(=O)c3cccc(S(=O)(=O)N4CCOCC4)c3)CC2)cc1	-2.5	nt	nt	-0.1	17.9	-3.4
Nc1nc(SCC(=O)NCCCO)nc2sc3c(c12)CCC3	4.8	19.6	0.0	-0.4	-4.7	nt
O=C1c2ccccc2C(=O)N1CCc1csc(-c2cccc(F)c2)n1	9.9	9.4	-1.8	0.3	25.1	nt
O=C(CCc1nc2ccccc2c(=O)[nH]1)Nc1ccc(Cl)c(Cl)c1	59.5*	-6.1	-2.3	0.0	13.3	nt
CCCCCCn1c(C)nc2c(c1=O)c1nc3ccccc3nc1n2/N=C/c1ccco1	90.5*	-80.7	-6.0	-0.5	1.4	nt
O=[N+]([O-])c1ccc(Cl)cc1Sc1nc2ccccc2o1	-4.7	11.1	-4.3	0.0	35.0	nt
COc1ccccc1C(=O)O/N=C(/C)c1ccc(N2C(=O)C3CCCCC3C2=O)cc1 (centres undefined)	-7.7	54.1*	1.2	0.0	10.4	1.7
O=C(/C=C/c1ccc(F)cc1)NC(=S)NNC(=O)c1cnccn1	52.4*	-16.7	-2.7	0.1	1.8	10.2
Cc1ccc(C)c(S(=O)(=O)N2CCN(C(C(=O)Nc3ccc(F)cc3)c3ccccc3)CC2)c1 (centres undefined)	-5.2	-36.4	-1.6	0.3	25.2	nt
Nc1ccc(N=Nc2ccccc2O)c(N)c1	-3.5	nt	-1.8	-0.5	7.5	14.6
C/C(=N\NC(=O)c1nnn(-c2nonc2N)c1CN1CCCCC1)c1ccccc1O	63.2*	nt	-3.8	0.2	12.2	nt
Cc1ccc2cc(CN(Cc3ccc4c(c3)OCO4)Cc3nnnn3Cc3ccco3)c(=O)[nH]c2c1C	16.5	-88.9	-3.6	0.0	2.2	nt
O=C(N/N=C\c1cc(Cl)ccc1O)c1ccc(S(=O)(=O)N2CCCCC2)cc1	62.8*	-9.7	0.0	0.1	8.1	nt
COc1ccc(CNc2ccc([N+](=O)[O-])cc2C)cc1	-3.1	82.4*	-0.7	0.4	28.2	-16.2
Cc1oc2c(O)c(O)ccc2c(=O)c1-c1ccc(Cl)cc1	72.3*	nt	-4.1	0.0	2.3	6.4
Cc1ccc(C(=O)NCCc2nnc3ccc(NCc4ccc5c(c4)OCO5)nn23)cc1	-0.3	nt	-1.4	-0.2	-0.9	19.8
COc1ccc(C(C)=O)c2c(O)cccc12	11.9	68.2*	1.0	0.0	-1.7	nt
COCOCCn1cc(CN2CCS(=O)(=O)N(Cc3ccc(-c4ccc(Cl)cc4)cc3)C(CC(C)C)C2=O)nn1 (centres undefined)	16.0	nt	nt	-0.3	10.1	12.7
